# Data from PubChem BioAssay (NCATS).
# Results filed as inconclusive are left out. Where a call stands in place of a potency, no number is given. Active and inactive are the calls of the source. Unless noted, the call rests on the fitted dose curve.
# Assays:
# [1] = qHTS for Inhibitors of the Functional Ribonucleoprotein Complex (vRNP) of Lassa (LASV) Arenavirus: Viability assay - alamar blue signal for LASV Primary Screen (AID 1347083; calls by dose curve; tested in HEK293 reporter line; further: nearly all actives have a fitted effect of over 80% in size)
# [2] = qHTS for Inhibitors of the Functional Ribonucleoprotein Complex (vRNP) of Lymphocytic Choriomeningitis Arenaviruses (LCMV): Viability assay - alamar blue signal for LCMV Primary Screen (AID 1347085; calls by dose curve; tested in HEK293 reporter line; further: nearly all actives have a fitted effect of over 80% in size)
# [3] = target: Nucleoprotein (Lymphocytic choriomeningitis virus (strain Armstrong)) (UniProt P09992); test: qHTS for Inhibitors of the Functional Ribonucleoprotein Complex (vRNP) of Lymphocytic Choriomeningitis Arenaviruses (LCMV): LCMV Primary Screen - GLuc reporter signal (AID 1347086); further: nearly all actives have a fitted effect of over 70% in size
# Potency means the concentration at half of the fitted maximal effect.
# Sequence of Nucleoprotein (Lymphocytic choriomeningitis virus (strain Armstrong)) (P09992 whole entry, looked up): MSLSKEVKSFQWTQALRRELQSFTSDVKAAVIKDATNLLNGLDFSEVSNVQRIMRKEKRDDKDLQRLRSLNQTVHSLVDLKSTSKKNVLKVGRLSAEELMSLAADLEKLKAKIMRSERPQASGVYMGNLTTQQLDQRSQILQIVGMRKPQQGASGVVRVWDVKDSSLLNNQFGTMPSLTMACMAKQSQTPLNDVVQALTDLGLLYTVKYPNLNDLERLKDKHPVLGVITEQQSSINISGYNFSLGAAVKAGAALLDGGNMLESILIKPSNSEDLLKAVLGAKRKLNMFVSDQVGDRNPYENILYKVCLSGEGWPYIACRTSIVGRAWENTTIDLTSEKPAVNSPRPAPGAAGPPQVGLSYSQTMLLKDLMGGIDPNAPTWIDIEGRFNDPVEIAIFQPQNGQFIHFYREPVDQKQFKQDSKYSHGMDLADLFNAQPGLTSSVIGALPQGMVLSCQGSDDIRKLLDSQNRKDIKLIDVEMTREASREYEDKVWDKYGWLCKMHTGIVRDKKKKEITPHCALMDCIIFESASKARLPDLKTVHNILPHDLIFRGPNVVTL
SMILES,Potency [1],Potency [2],Potency [3]
Cc1nccc2c1[nH]c1ccccc12,inactive,inactive,inactive
C[N+]1(C)C2CC(OC(=O)[C@H](CO)c3ccccc3)CC1C1OC12 (stereo not given in full),inactive,inactive,inactive
O=C(O)[C@@H](c1ccc(OCc2ccc3ccccc3n2)cc1)C1CCCC1,inactive,inactive,inactive
CCCCC(CC)COC(=O)/C=C/c1ccc(OC)cc1 (stereo not given),inactive,inactive,inactive
NCc1cc(=O)[nH]o1,inactive,inactive,inactive
NC(CO)C(=O)NNCc1ccc(O)c(O)c1O (stereo not given),inactive,inactive,inactive
Cc1cc(-c2ccccc2)nnc1NCCN1CCOCC1,inactive,inactive,inactive
COc1ccc(-c2ccc3c(N4CCOC[C@H]4C)nc(N4CCOC[C@H]4C)nc3n2)cc1CO,0.0153 µM (active),0.0306 µM (active),30.6 nM (active)
Cc1ccccc1N=Nc1ccc(N=Nc2c(O)ccc3ccccc23)c(C)c1,inactive,inactive,inactive
Oc1cccc(-c2nc(N3CCOCC3)c3oc4ncccc4c3n2)c1,0.885 µM (active),1.4 µM (active),1400 nM (active)
C[C@H](CN1CCCC1)C(=O)c1ccc(C(F)(F)F)cc1,inactive,inactive,inactive
O=C(NOC[C@H](O)CO)c1ccc(F)c(F)c1Nc1ccc(I)cc1F,inactive,inactive,inactive
Cc1c(CN2CCN(C(=O)C(C)C)CC2)sc2c(N3CCOCC3)nc(-c3cnc(N)nc3)nc12,0.137 µM (active),0.273 µM (active),217 nM (active)
[O-][n+]1cccc(CO)c1,inactive,inactive,inactive
CC(=O)[C@H]1CCC2C3CC[C@H]4C[C@H](O)CC[C@]4(C)C3CC[C@@]21C (stereo not given in full),inactive,inactive,inactive
Nc1ccccc1N,inactive,inactive,inactive
O=C1C=CC[C@@H]2[C@H]3CCCN4CCC[C@@H](CN12)[C@@H]34,inactive,inactive,inactive
CCCCCCCCCCC(CO)CCCCCCCC (stereo not given),inactive,inactive,inactive
COc1ncc(-c2ccc3nccc(-c4ccnnc4)c3c2)cc1NS(=O)(=O)c1ccc(F)cc1F,0.0097 µM (active),0.0172 µM (active),34.3 nM (active)
CN1CCN(c2c(F)cc3c(=O)c(C(=O)O)cn4c3c2OCN4C)CC1,inactive,inactive,inactive
CN(C)CCN(C)C(=O)c1ccc(NC(=O)Nc2ccc(-c3nc(N4CCOCC4)c4ccn(CC(F)(F)F)c4n3)cc2)cc1,0.0485 µM (active),0.0432 µM (active),76.9 nM (active)
Cc1ccc(C(=O)Nc2cccc(C(F)(F)F)c2)cc1-c1ccc2nc(NCCN3CCOCC3)ncc2c1,13.7 µM (active),19.3 µM (active),12200 nM (active)
OCc1ccccn1,inactive,inactive,inactive

SMILES,Potency [1],Potency [2],Potency [3]
C[C@]12CC[C@H](O)CC1=CC[C@@H]1[C@H]2CC[C@]2(C)C(c3cccnc3)=CC[C@H]12,inactive,inactive,inactive
O=C(NO)c1ccccc1,inactive,inactive,inactive
CC(=O)N[C@@H](Cc1ccc(O)cc1)C(=O)O,inactive,inactive,inactive
c1ccc2[nH]ccc2c1,inactive,inactive,inactive
OCCn1cc(-c2ccc3c(c2)CCC3=NO)c(-c2ccncc2)n1,10.9 µM (active),1.72 µM (active),7690 nM (active)
O=C(C=Cc1cccc(S(=O)(=O)Nc2ccccc2)c1)NO,25 µM (active),39.5 µM (active),inactive
Cc1cccc(C)c1NC(=O)c1ccc(N)cc1,inactive,inactive,inactive
O=C1NS(=O)(=O)c2ccccc21,inactive,inactive,inactive
CCc1c(C)[nH]c2c1C(=O)C(CN1CCOCC1)CC2 (stereo not given),inactive,inactive,inactive
Cc1ccc(-c2ncn(-c3ccc(Nc4nccc(-c5cccc(N6CCOCC6)c5)n4)cc3)n2)cn1,0.485 µM (active),0.485 µM (active),inactive
O=C(Nc1ccc(Oc2ccc(Cl)cc2)c(Cl)c1)c1cc(I)cc(I)c1O,inactive,inactive,inactive
N#C/C(=C1\SCC(c2ccccc2Cl)S1)n1ccnc1 (stereo not given),inactive,inactive,inactive
CN(C)Cc1ccc(-c2nc3cccc4c3n2CCNC4=O)cc1,21.7 µM (active),6.85 µM (active),inactive
CC(=O)Oc1cccc(C)c1,inactive,inactive,inactive
CC(C)(C)NCC(O)c1ccc(O)c(CO)c1 (stereo not given),inactive,inactive,inactive
Cc1ccc(S(=O)(=O)Nc2cc(Cl)ccc2C(=O)Nc2nc(-c3ccccc3)cs2)cc1,inactive,inactive,inactive
COc1cccc2nc(-c3cccs3)nc(NN3C(=O)C=C(C)C3=O)c12,2.73 µM (active),6.11 µM (active),7690 nM (active)
COc1ccc2c3n(c(=NC(=O)c4cccnc4)nc2c1OC)CCN3,1.53 µM (active),0.968 µM (active),769 nM (active)
O=C(Cc1ccc(Cl)c(Cl)c1)N1CCCCC1CN1CCCC1 (stereo not given),inactive,inactive,inactive
CC(C)CC(=O)Nc1n[nH]c2c1CN(C(=O)C1CCN(C)CC1)C2(C)C,inactive,inactive,inactive
O=C(O)c1ccc2c(c1)nc(Nc1cccc(Cl)c1)c1ccncc12,inactive,inactive,inactive
CCOc1cc2ncc(C#N)c(Nc3ccc(F)c(Cl)c3)c2cc1NC(=O)C=CCN(C)C,1.93 µM (active),19.3 µM (active),24300 nM (active)
